Results reported in PubChem BioAssay (NCATS).
Records with an inconclusive call do not appear. The source made the active and inactive calls. Unless noted, calls follow the shape of the dose curve; as a rule, active = well fitted curve in the direction sought with a large enough effect; inconclusive = small, poorly fitted or top-dose-only effect, or another doubt; inactive = no such curve, though single readings can be large; an effect the other way counts as inactive or inconclusive.

Tests used:
[1] = Cell Viability - LYMP1-002 - Assay at 24 hr (AID 993); conditions: LYMP1-002 lymphoblastoid cells viability; series mostly up to 92.2 µM; also: % is scaled to controls: 0 for no effect and ±100 for the full control effect
Summary of the method: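 Human lymphoblastoid LYMP1-002 cells (2500/well) treated 24 h at 37 °C; viability as intracellular ATP by CellTiter-Glo luminescence. Tetraoctylammonium bromide as positive control; AC50 from Hill-equation fits of qHTS concentration-response.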

[2] = Cell Viability - LYMP1-002 - Assay at 40 hr (AID 994); conditions: LYMP1-002 lymphoblastoid cell viability; series mostly up to 92.2 µM;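 also: 0% = DMSO only and full inhibition = 92 µM tetraoctylammonium bromide; nearly all actives have a fitted effect of over 60% in size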
Summary of the method: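 LYMP1-002 human lymphoblastoid cells (2500/well, complete medium) were treated with compounds for 40 hr at 37 C. Intracellular ATP was measured by CellTiter-Glo luminescence, and AC50 values came from Hill-equation fits of concentration-response data; tetraoctylammonium bromide was the positive control.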

[3] = qHTS Assay for Identification of Small Molecule Inducers of Hypoxia Response (AID 2120; active = well fitted curve in the direction sought with a large enough effect in the signal ratio, with a control signal flat, not every such curve was filed as active; the % refers to the signal ratio; also: 0% is about no effect); conditions: hypoxia response reporter cells, beta-lactamase ratio readout; series mostly up to 104 µM
Summary of the method: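 HRE-bla ME-180 cells in Opti-MEM with 0.5% dialyzed FBS, pre-plated 4-5 h, then compound titration for 17 h at 37 degrees Celsius. CCF4 loaded 2.5 h at room temperature; 460/530 nm ratio gave %Activity and AC50 for induction.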

[4] = target: Estrogen receptor (Homo sapiens) (UniProt P03372); assay: qHTS assay for small molecule antagonists of estrogen receptor alpha signaling (AID 588513; active = well fitted curve in the direction sought with a large enough effect in the signal ratio, with a control signal flat, not every such curve was filed as active; the % refers to the signal ratio; also: % is scaled to controls: 0 for no effect and ±100 for the full control effect); conditions: ER-alpha-UAS-bla HEK293, beta-lactamase ratio, antagonist mode; series mostly up to 76.9 µM
Chain of Estrogen receptor (Homo sapiens) (P03372 whole entry, looked up): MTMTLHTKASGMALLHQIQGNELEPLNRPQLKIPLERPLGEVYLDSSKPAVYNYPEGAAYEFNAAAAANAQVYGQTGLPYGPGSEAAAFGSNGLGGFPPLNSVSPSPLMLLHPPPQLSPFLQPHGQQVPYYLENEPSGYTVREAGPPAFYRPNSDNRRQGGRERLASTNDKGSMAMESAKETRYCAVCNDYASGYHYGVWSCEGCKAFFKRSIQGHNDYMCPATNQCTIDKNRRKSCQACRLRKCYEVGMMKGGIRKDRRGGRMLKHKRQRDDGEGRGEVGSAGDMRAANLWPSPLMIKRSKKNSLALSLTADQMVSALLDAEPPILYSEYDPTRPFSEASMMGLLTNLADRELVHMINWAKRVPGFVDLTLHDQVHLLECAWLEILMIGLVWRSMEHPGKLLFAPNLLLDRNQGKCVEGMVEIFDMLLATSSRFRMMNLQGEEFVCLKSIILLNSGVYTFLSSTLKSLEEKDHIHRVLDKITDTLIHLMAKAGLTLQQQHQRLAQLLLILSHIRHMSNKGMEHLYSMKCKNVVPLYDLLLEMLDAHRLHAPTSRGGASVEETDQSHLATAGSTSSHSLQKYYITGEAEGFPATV
Summary of the method: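 Fluorescence from CCF4 substrate after 2 h at room temperature gave reporter activity; cells had been exposed to compound and 0.5nM 17-beta-estradiol for 18 h at 37 C. Hill-equation fitting yielded IC50 and maximal response.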

[5] = target: Estrogen receptor (Homo sapiens) (UniProt P03372); assay: qHTS assay for small molecule agonists of estrogen receptor alpha signaling (AID 588514; calls by dose curve;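 also: 0% = vehicle only and 100% = reference agonist; nearly all actives have a fitted effect of over 70% in size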); conditions: ER-alpha-UAS-bla HEK293, beta-lactamase ratio, 18 h, percent of full estradiol response, vehicle zero; series mostly up to 76.8 µM
Summary of the method: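 ER-alpha-UAS-bla GripTite HEK293 cells, 5000/well in 2% charcoal/dextran-stripped FBS medium, treated with compound titrations 18 h at 37 C. CCF4 beta-lactamase read by fluorescence after 2 h RT; normalised to 20 nM 17-beta-estradiol (100%) and DMSO (0%), Hill fit for EC50 and efficacy.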

[6] = target: Ubiquitin carboxyl-terminal hydrolase 1 (Homo sapiens) (UniProt O94782); assay: Inhibitors of USP1/UAF1: Pilot qHTS (AID 504865); conditions: purified USP1/UAF1, Ub-rhodamine cleavage fluorescence; series mostly up to 114 µM;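 also: rhodamine fluorescence freed from ubiquitin-rhodamine substrate followed over time; top concentration of the series differs between compounds; % is scaled to controls: 0 for no effect and ±100 for the full control effect; nearly all actives have a fitted effect of over 35% in size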
Chain of Ubiquitin carboxyl-terminal hydrolase 1 (Homo sapiens) (O94782 whole entry, looked up): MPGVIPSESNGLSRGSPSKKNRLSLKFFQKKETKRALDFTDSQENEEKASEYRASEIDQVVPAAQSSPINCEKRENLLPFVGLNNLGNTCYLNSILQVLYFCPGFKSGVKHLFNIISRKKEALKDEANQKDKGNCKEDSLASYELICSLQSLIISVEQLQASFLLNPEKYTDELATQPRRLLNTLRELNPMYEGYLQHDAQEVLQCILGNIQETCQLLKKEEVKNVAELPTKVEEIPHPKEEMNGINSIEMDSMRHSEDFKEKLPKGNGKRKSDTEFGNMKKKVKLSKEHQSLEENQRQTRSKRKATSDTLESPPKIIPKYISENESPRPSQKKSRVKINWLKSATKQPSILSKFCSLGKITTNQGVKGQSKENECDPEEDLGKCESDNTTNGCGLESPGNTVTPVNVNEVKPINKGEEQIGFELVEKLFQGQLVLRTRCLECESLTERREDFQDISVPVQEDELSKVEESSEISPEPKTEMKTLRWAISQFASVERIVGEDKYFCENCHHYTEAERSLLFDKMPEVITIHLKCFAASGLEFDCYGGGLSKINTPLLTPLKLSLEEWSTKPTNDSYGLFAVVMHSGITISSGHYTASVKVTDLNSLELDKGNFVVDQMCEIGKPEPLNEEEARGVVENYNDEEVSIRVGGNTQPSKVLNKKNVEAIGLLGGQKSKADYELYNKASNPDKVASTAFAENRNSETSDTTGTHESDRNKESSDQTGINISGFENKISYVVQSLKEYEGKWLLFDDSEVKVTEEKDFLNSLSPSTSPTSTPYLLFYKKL
Summary of the method: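 In 50mM HEPES pH 7.8 containing 0.5mM EDTA, 1mM TCEP, 0.1 mg/ml BSA and 0.01% Tween-20, 1nM USP1/UAF1 is exposed to compound for 15 min, then Ub-Rho (150nM final) is added and fluorescence is read over time.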

[7] = qHTS Assay for Lipid Storage Modulators (AID 1519; calls by dose curve; as to activity change, negative = inhibition: % is scaled to controls: 0 for no effect and ±100 for the full control effect); conditions: Drosophila S3 cells, BODIPY lipid droplet/cell ratio, laser cytometry, cells loaded with oleic acid
Summary of the method: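 Cells seeded at 5,000 per well were treated with compounds over a concentration series and loaded with oleic acid (400 uM, as added). Lipid droplet fluorescence (488 nm excitation, 500-530 nm channel) was read by laser-scanning cytometry and normalized to 20 uM Triacsin C.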

[8] = target: ATP-dependent 6-phosphofructokinase (Trypanosoma brucei brucei) (UniProt O15648); assay: qHTS Assay to Find Inhibitors of T. brucei phosphofructokinase: hit validation (AID 492961);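 also: luminescence reports ADP formed as PFK phosphorylates fructose-6-phosphate with ATP; % is scaled to controls: 0 for no effect and ±100 for the full control effect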; conditions: T. brucei PFK, ADP-Glo luminescence; series mostly up to 51.4 µM
Chain of ATP-dependent 6-phosphofructokinase (Trypanosoma brucei brucei) (O15648 whole entry, looked up): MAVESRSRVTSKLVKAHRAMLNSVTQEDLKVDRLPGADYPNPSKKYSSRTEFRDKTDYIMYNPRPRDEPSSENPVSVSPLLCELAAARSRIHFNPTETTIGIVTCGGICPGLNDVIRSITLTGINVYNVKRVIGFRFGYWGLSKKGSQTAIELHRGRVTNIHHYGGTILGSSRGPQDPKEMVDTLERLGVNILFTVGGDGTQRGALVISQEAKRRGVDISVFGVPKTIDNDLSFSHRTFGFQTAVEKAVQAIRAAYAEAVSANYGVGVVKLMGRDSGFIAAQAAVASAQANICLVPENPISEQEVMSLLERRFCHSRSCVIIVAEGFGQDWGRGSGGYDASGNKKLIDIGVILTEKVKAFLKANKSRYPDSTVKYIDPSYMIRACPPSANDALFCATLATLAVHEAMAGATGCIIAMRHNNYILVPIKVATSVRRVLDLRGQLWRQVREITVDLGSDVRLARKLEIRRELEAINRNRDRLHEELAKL
Summary of the method: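 Reaction: 0.1 M triethanolamine pH 8.0, 5 mM MgCl2, F6P 0.5 mM, ATP 0.1 mM, PFK 1.25 nM, 45 min RT. Read-out: ADP-Glo luminescence. Analysis: concentration-response fits, classed by r2 and efficacy.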

[9] = target: Alpha-galactosidase A (Homo sapiens) (UniProt P06280); assay: Counterscreen for Glucocerebrosidase Inhibitors: qHTS Assay for Human alpha-Galactosidase at pH 4.5 (AID 992); conditions: purified enzyme, fluorogenic substrate; series mostly up to 76.9 µM; also: 0% is about no effect
Chain of Alpha-galactosidase A (Homo sapiens) (P06280 whole entry, looked up): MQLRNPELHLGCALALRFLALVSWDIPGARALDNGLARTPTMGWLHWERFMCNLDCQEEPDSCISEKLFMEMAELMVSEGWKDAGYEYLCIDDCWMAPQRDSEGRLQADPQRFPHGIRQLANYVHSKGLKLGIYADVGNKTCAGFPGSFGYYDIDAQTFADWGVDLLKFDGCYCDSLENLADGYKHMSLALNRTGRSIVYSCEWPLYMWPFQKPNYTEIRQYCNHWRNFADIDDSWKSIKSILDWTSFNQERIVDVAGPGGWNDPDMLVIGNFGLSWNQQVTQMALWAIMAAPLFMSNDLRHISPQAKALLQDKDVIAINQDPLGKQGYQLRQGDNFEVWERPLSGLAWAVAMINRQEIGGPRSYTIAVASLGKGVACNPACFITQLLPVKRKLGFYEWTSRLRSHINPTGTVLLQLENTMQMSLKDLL
Summary of the method: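 Read-out is 4-methylumbelliferone fluorescence (365 nm excitation, 440 nm emission) after a pH 10 NaOH/glycine stop. Reactions held 2 nM enzyme and 80 uM substrate at pH 4.5 for 20 min at room temperature.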

[10] = target: alpha-glucosidase (Oryza sativa, rice) (UniProt Q653V4); assay: Counterscreen for Glucocerebrosidase Inhibitors: qHTS Assay for Rice alpha-Glucosidase at pH 5.0 (AID 997); conditions: rice alpha-glucosidase enzyme activity; series mostly up to 76.9 µM;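 also: 0% = full activity with enzyme and -100% = basal without enzyme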
Summary of the method: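 Rice alpha-glucosidase (4 nM final) with 400 uM 4-methylumbelliferyl-alpha-D-glucopyranoside in citrate buffer pH 5.0, 20 min at room temperature, stopped at pH 10; fluorescence 365/440 nm, compounds 0.7 nM–77 uM, AC50 from Hill fits.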

Question: Which results are given for `COc1ccc(CCC(=O)c2c(O)cc(O[C@@H]3O[C@H](CO)[C@@H](O)[C@H](O)[C@H]3O[C@@H]3O[C@@H](C)[C@H](O)[C@@H](O)[C@H]3O)cc2O)cc1O`?
Answer: outcome [1]: inactive; outcome [2]: inactive; outcome [3]: inactive; outcome [4]: inactive; outcome [5]: inactive

Question: Which outcome [1] does the source give for `C=C1C[C@]23C[C@@]1(O)CC[C@H]2[C@@]12C=C[C@H](O)[C@@](C)(C(=O)O1)[C@H]2[C@@H]3C(=O)O` here?
Answer: Its outcome is “inactive”.

Question: What about the outcome [2] of the same molecule?
Answer: The outcome was “inactive”.

Question: And the outcome [3]?
Answer: Its outcome is “inactive”.

Question: Which outcome [6] does the source give for `O=C(/C=C/C=C/c1ccc2c(c1)OCO2)N1CCCCC1` here?
Answer: Its outcome is “inactive”.

Question: What about the outcome [4] of the same molecule?
Answer: Its outcome is “inactive”.

Question: And the outcome [5]?
Answer: Its outcome is “inactive”.

Question: For `CCc1cccc2c3c([nH]c12)[C@@](CC)(CC(=O)O)OCC3`, which activity change, negative = inhibition ([7]; at 25.7 µM (top of the series)) is on record?
Answer: Its activity change, negative = inhibition is -1.67% (inactive).

Question: And the max response ([7]; measured here: cell count channel max response)?
Answer: The max response was 8.85%.

Question: What about the max response ([7]; measured here: lipid channel max response) of the same molecule?
Answer: Its max response is 4.97%.

Question: Which results are given for `CCOC(=O)C(CCc1ccccc1)NC(C)C(=O)N1Cc2ccccc2CC1C(=O)O` (stereo not given)?
Answer: outcome [8]: inactive; outcome [6]: inactive

Question: Which results are given for `C[C@]1(C2CCCC2)Cc2cc(OCC(=O)O)c(Cl)c(Cl)c2C1=O`?
Answer: outcome [9]: inactive; outcome [10]: inactive

Question: With `CC(C)C[C@H](NC(=O)[C@@H]1O[C@H]1C(=O)O)C(=O)NCCCCN=C(N)N` as the molecule, how does the outcome [9] read?
Answer: Its outcome is “inactive”.

Question: What about the outcome [10] of the same molecule?
Answer: The outcome was “inactive”.
